Anthrax LF prot – Bacillus anthracis LF protease inhibitors, primary screen, biochemical, multiplex microsphere, MLPCN library; Lethal factor (Bacillus anthracis), P15917; multiplex microsphere protease cleavage assay; inhibition, % at 10 µM; 0.12% of 360,000 active; AID 588501, 2011
MazEF act – activators of E. coli MazEF toxin-antitoxin RNase, primary screen, biochemical, fluorescence, uHTS. Endoribonuclease toxin MazF (Escherichia coli (strain K12)), P0AE70. FAM/BHQ RNA-DNA oligo cleavage fluorescence, 5 h. activation, % at 20 µM. 0.32% of 350,000 active. AID 504720, 2011; in the data active = activation above about 50%
Target sequence (P0AE70 whole entry, looked up): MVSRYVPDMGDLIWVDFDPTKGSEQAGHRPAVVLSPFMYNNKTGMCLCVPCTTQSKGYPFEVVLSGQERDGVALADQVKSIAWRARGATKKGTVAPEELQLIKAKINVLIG
Autofluor counter – flagged as autofluorescent in microsphere protease counterscreen | compound autofluorescence counterscreen, microsphere flow cytometry; stronger effect = higher value | 3.1% of 360,000 active | fluorescence intensity (test concentration not listed); in the data active = fluorescence intensity above about 16000; inconclusive = no clear call, values can overlap the other calls
BoNT F protease – BoNT/F light chain protease inhibitors, primary screen, biochemical, flow cytometry, MLPCN library; Botulinum neurotoxin type F light chain protease (Clostridium botulinum); Multiplex microsphere protease cleavage assay; inhibition, % at 10 µM; 0.22% of 360,000 active; in the data active = inhibition above about 35%, passing the limit was not always enough; inconclusive = no clear call, values can overlap the other calls
BoNT A protease – BoNT/A light chain protease inhibitors, primary screen, biochemical, flow cytometry, MLPCN library | Botulinum neurotoxin type A light chain protease (Clostridium botulinum A str. ATCC 3502) | multiplex microsphere protease substrate cleavage | inhibition, % at 10 µM | 0.17% of 360,000 active | AID 588499, 2011
Numbers stand for hits; i = inactive; ? = inconclusive; nt = not tested or not shown. Only some compounds are listed: those with a hit (about 3.6% of all), similar ones and a draw of the others. Rule as the data show it, unless noted: active = inhibition above about 30%; inconclusive = no clear call, values can overlap the other calls; inactive = below that.

SMILES	Anthrax LF prot	MazEF act	Autofluor counter	BoNT F protease	BoNT A protease
Cc1cc(Cl)c(OCCCNCc2ccccc2)c(Br)c1	i	i	i	i	i
COc1ccc(F)cc1S(=O)(=O)N1CC(C)CC(C)C1 (stereo not given)	i	i	20024	i	i
Cc1ccc(C(=O)OCC(=O)NCc2ccccc2)s1	i	i	i	i	i
Cc1ccn(CC(=O)O)c(=O)c1	i	i	22082	i	?
CCS(=O)(=O)N1Cc2ccccc2CC1C(=O)Nc1ccc(F)c(F)c1 (stereo not given)	i	i	i	i	i
COc1ccc(C(CNC(=O)c2ccc(C)c(S(=O)(=O)N3CCOCC3)c2)N2CCCC2)cc1 (stereo not given)	i	i	i	i	i
CC1CCCCN1S(=O)(=O)c1ccc(NC(=O)c2ccco2)cc1 (stereo not given)	i	i	20490	i	?
Cc1ccc(S(=O)(=O)Nc2ccc3nc(N)sc3c2)cc1	i	i	19122	i	?
CC(=O)Nc1ccc(Oc2cnc3ccccc3n2)cc1	i	i	24151	i	i
CCOc1cc(C(=O)NCc2ccncc2)cc(OCC)c1OCC	i	i	19468	i	i
C#CC1(O)CCC2C3CCC4=Cc5oncc5CC4(C)C3CCC21C (stereo not given)	i	nt	i	i	i
O=c1[nH]c(CSc2nnc(-c3ccccc3)n2C2CCCCC2)nc2ccccc12	i	i	22043	i	i
CC1CCCCC1NC(=O)CSc1ncnc2sccc12 (stereo not given)	i	i	i	i	i
CC(=O)c1cc(C)ccc1OC(=O)c1ccncc1	i	i	i	?	i
Nc1ncnc(Nc2cccc(C(F)(F)F)c2)n1	i	i	17187	i	?
O=C1[C@H]2[C@@H](c3ccccc3)N[C@]3(CCCN(CC4CCCCC4)C3=O)[C@H]2C(=O)N1Cc1ccccc1	i	i	i	i	i
CN(C)c1ccnc(Oc2ccccc2)c1C#N	i	i	i	i	i
O=C(CCCn1nnnc1CN1CCOCC1)N1CCN(c2ccccc2F)CC1	i	i	i	i	i
CC(C)C(c1nnnn1C1CCCCC1)N1CCCc2ccccc21 (stereo not given)	i	i	i	i	i
COc1ccc(-c2nnc3sc(COc4ccccc4)nn23)cc1	i	i	20311	i	i
CCN(CCS(=O)(=O)c1ccc(Cl)cc1)Cc1nc2ccccc2c(=O)[nH]1	i	i	i	i	i
Cc1c(NC(=O)c2n[nH]c(=O)c3ccccc23)c(=O)n(-c2ccccc2)n1C	i	i	21768	i	i
Cc1cc(C(=O)COC(=O)C2=NNC(=O)CC2)c(C)n1-c1cccc(C(F)(F)F)c1	i	i	17667	i	i
c1ccc(-c2ccc(CN3CCN(c4ncccn4)CC3)cc2)cc1	i	i	16137	i	i
CC(Oc1cccnc1[N+](=O)[O-])C(=O)Nc1ccc(Cl)cn1 (stereo not given)	i	i	i	i	i
SMILES	Anthrax LF prot	MazEF act	Autofluor counter	BoNT F protease	BoNT A protease
O=C(O)c1ccccc1-c1ccc(/C=C/c2cc(C(F)(F)F)[nH]c(=O)n2)o1	i	745	i	i	i
CC1=C(C(=O)OCC2CCCO2)C(c2cccc(C(F)(F)F)c2)C2=C(CC(c3ccco3)CC2=O)N1 (stereo not given)	i	i	21820	i	i
O=C(Cc1c(F)cccc1Cl)NCC(=O)OCc1ccccc1	i	i	i	i	i
CC1CCc2c(sc3ncnc(SC(C)C(=O)NCC4CCCO4)c23)C1 (stereo not given)	i	i	i	i	i
COc1cc(C(=O)N2CCC(NC(=O)C(Cc3ccc(C(C)C)cc3)NC(C)=O)CC2)cc(OC)c1OC (stereo not given)	i	i	i	i	i
CCOC(=O)N1CCN(S(=O)(=O)c2ccc3c(c2)oc(=O)n3C)CC1	i	i	i	i	i
COc1cccc(-n2nnc3c(=O)n(Cc4ccc(Cl)cc4)cnc32)c1	i	i	21157	i	i
O=C(COC(=O)/C=C/c1cccs1)Nc1nc(-c2ccccc2)cs1	i	i	i	i	i
O=C(c1ccccc1)c1ccc(O)cc1O	i	i	i	i	i
COc1cccc(NC(=O)C(=O)NCc2ccncc2)c1	i	i	i	i	i
O=[N+]([O-])c1ccc(NCCCNS(=O)(=O)c2ccccc2)c(Cl)c1	i	i	i	i	i
CC1CCN(CCCNC(=O)c2coc3nc4ccccc4nc23)CC1	i	i	i	i	i
CC1Cc2ccccc2N1C(=O)c1cnc2ccccn2c1=O (stereo not given)	i	i	23725	i	i
CC1(C)Cc2c(c(=S)nc(-c3ccccc3)n2CCO)CO1	i	i	i	i	i
COc1cccc(/C=N/Nc2ncnc(N)c2[N+](=O)[O-])c1OC	i	i	21088	i	i
CC1(C(=O)NS(=O)(=O)c2cccc(OC(F)F)c2)CCN1C(=O)c1ccccc1CCc1ccccc1 (stereo not given)	i	nt	i	i	i
Cc1ccc(Cc2c(-c3ccccc3)nc3cc(C)c(Br)c(C)n23)cc1	i	nt	i	i	i
CCOC(=O)c1c(C)c(C(=O)NCCCOC)c(C)n1C	i	i	20527	i	?
COc1ccc(N2CCN(S(=O)(=O)c3cccc(C(F)(F)F)c3)CC2)cc1	i	i	20076	i	i
COCCn1c(N)c(C(=O)NCc2cccs2)c2nc3ccccc3nc21	i	i	20185	i	i
COC(=O)c1c(C)[nH]c(C(=O)OC(C)C(=O)NC2CCCCC2C)c1C (stereo not given)	i	i	i	i	i
Cc1nn(-c2ccc(F)cc2)c(Cl)c1/C=N/NC(=O)c1cccs1	i	68	i	i	i
COc1cccc(CN(C)C[C@@H]2OCc3cnnn3CCCC(=O)N([C@@H](C)CO)C[C@H]2C)c1	i	i	i	i	i
Cc1ccc2nc(N3CCN(C)CC3)c(C#N)cc2c1	i	i	i	i	i
CCOC(CNC(=O)c1ccc2c(c1)nc(C)n2-c1cccc(F)c1)OCC	i	i	23358	i	i
O=C(COC(=O)C1CC1)c1c[nH]c2ccccc12	i	i	19998	i	i
Nc1nonc1-n1nnc(C(=O)N/N=C/c2ccc(Cl)cc2Cl)c1CN1CCOCC1	i	124	i	i	i
CN[C@H](C)C(=O)NC[C@H]1O[C@@H](n2cnc3c(N)ncnc32)[C@H](O)[C@@H]1O	i	i	i	i	i
COC(=O)CSc1nnc(CNC(=O)c2ccc(S(=O)(=O)N3CCCCC3)cc2)n1C	i	i	24100	i	i
CCc1cc(C(=O)NNC(=S)Nc2ccccc2C)cs1	i	i	i	i	i

Bioassay records deposited in PubChem by several laboratories.
